The panel holds about 83,000 compounds, 20% with a hit somewhere; the sample as a whole holds those more often.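 The endpoint reported here, percent growth, reads 100 for growth as untreated, 0 for no net growth and -100 for all cells dead.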 Unmarked numbers belong to inactive results. Active and inactive are the calls of the source. The calls were made as follows: active = growth percent below 10; inactive = the rest.

Test in all cases: NCI-60 one-dose screen, 48 h (100 = growth as untreated, 0 = no growth, -100 = all killed)
One test concerns HT29 colon. Particulars: 10 µM unless noted.
The next test deals with SNB-19 CNS. Conditions: 10 µM unless noted.
Another test relates to U251 CNS. Conditions: 10 µM unless noted.
The next test has as its system PC-3 prostate. Particulars: 10 µM unless noted.
The next test has as its system SK-MEL-5 melanoma. Conditions: 10 µM unless noted.
In the next test the test system is UACC-62 melanoma. Conditions: 10 µM unless noted.
Another test relates to LOX IMVI melanoma. Particulars: 10 µM unless noted.
A further test has as its system SK-MEL-28 melanoma. Conditions: 10 µM.
The next test deals with SK-MEL-2 melanoma. Conditions: 10 µM unless noted.
The test system of a further test is EKVX NSCLC. Particulars: 10 µM unless noted.
The subject of the next test is SN12C renal. Conditions: 10 µM unless noted.
The subject of another test is UO-31 renal. Particulars: 10 µM unless noted.
For another test, the system named is TK-10 renal. Particulars: 10 µM unless noted.
The next test concerns ACHN renal. Particulars: 10 µM unless noted.
In another test the test system is CAKI-1 renal. Particulars: 10 µM unless noted.
In another test the test system is A498 renal. Conditions: 10 µM unless noted.
The next test has as its system MOLT-4 leukemia. Particulars: 10 µM unless noted.
The test system of the next test is SR leukemia. Particulars: 10 µM unless noted.
For another test, the system named is CCRF-CEM leukemia. Conditions: 10 µM unless noted.
Another test has as its system SNB-75 CNS. Conditions: 10 µM unless noted.

For `COC(=O)/C(=C\c1c(-c2ccccc2)[nH]c2ccccc12)S(C)(=O)=O`, the growth is 8.37% (active) in the test on HT29 colon; 37.6% in the test on SNB-19 CNS; 26.4% in the test on U251 CNS; 25.6% in the test with PC-3 prostate; 14.3% in the test on SK-MEL-5 melanoma; 37.1% in the test on UACC-62 melanoma. Besides, the growth was 45.1% in the test with LOX IMVI melanoma; 36.1% with SK-MEL-28 melanoma; 39.1% with SK-MEL-2 melanoma; 58% in the test on EKVX NSCLC; 59.4% in the test with SN12C renal; 41.5% in the test on UO-31 renal. Moreover, the growth in the test on TK-10 renal is 67.2%; in the test on ACHN renal it was 56.8%; in the test on CAKI-1 renal, 46.4%; in the test on A498 renal, 29%; with MOLT-4 leukemia it was 25.6%; with SR leukemia, 45.1%.

As to `CCOC(=O)C1=C(C)c2ccc(OC)c(OC)c2C1`, the growth is 95% in the test on HT29 colon; 104% with SNB-19 CNS; 90.4% in the test on U251 CNS; 102% in the test on PC-3 prostate; 96.3% in the test on SK-MEL-5 melanoma; 98.5% with UACC-62 melanoma. Further, the growth was 96.1% in the test with LOX IMVI melanoma; 89.5% in the test with SK-MEL-2 melanoma; 98.8% with EKVX NSCLC; 108% in the test on SN12C renal; 95.5% with UO-31 renal; 87.2% in the test with TK-10 renal. Further, the growth in the test on ACHN renal was 103%; in the test with CAKI-1 renal, 100%; in the test on A498 renal, 96.3%; with CCRF-CEM leukemia, 93%; with MOLT-4 leukemia, 87.7%; in the test with SR leukemia, 73.4%.

Consider `COc1ccc(/C(C#N)=C/c2nc3c(N4CCOCC4)nc(Cl)nc3n2C)cc1OC`, for which the growth with HT29 colon is 3.73% (active); in the test with SNB-19 CNS, 23.5%; in the test on U251 CNS, 12.5%; in the test on PC-3 prostate it was 9.66% (active); in the test on SK-MEL-5 melanoma, -50.5% (active); with UACC-62 melanoma it was -5.32% (active). For the same compound, the growth in the test on LOX IMVI melanoma was -71% (active); in the test with SK-MEL-28 melanoma, 15.1%; in the test with SK-MEL-2 melanoma, 42.7%; with EKVX NSCLC, 20.1%; in the test on SN12C renal, 11.2%; in the test with UO-31 renal, -92.9% (active). Further, the growth was -21.1% (active) with TK-10 renal; -51.3% (active) in the test with ACHN renal; -14.2% (active) with CAKI-1 renal; -27.8% (active) in the test with A498 renal; 11.8% in the test on CCRF-CEM leukemia; 2.05% (active) in the test with MOLT-4 leukemia. Besides, in the test with SR leukemia, the growth was 17.7%.

Turning to `CN1C(=O)N(C)C2Nn3c(s/c(=C4\C(=O)N(CCc5ccccc5)c5ccccc54)c3=O)=NC21` (stereo unspecified), the growth with HT29 colon was 38.4%; with SNB-19 CNS, 85.7%; in the test on U251 CNS it was 77.8%; with PC-3 prostate, 44.4%; in the test on SK-MEL-5 melanoma, 27.4%; in the test on UACC-62 melanoma it was 44.7%. Moreover, the growth was 54.8% in the test with LOX IMVI melanoma; 76.4% with SK-MEL-28 melanoma; 69.3% in the test with SK-MEL-2 melanoma; 58% in the test with EKVX NSCLC; 74.3% with SN12C renal; 62.9% in the test on UO-31 renal. The growth is 70.5% with TK-10 renal; 59.3% with ACHN renal; 49.2% in the test on CAKI-1 renal; 70.3% in the test with A498 renal; 53.1% in the test on CCRF-CEM leukemia; 70.8% in the test with MOLT-4 leukemia. The growth in the test with SR leukemia was 30.4%.

With `COc1ccc(CCN2C(=O)/C(=C/c3ccc(C4Oc5ccccc5C5CC(c6cccc(OC)c6)=NN54)cc3)SC2=S)cc1` (stereo unspecified), the growth in the test on HT29 colon was 104%; in the test on SNB-75 CNS, 90.5%; with U251 CNS, 101%; in the test with SK-MEL-5 melanoma, 99%; with UACC-62 melanoma, 102%; in the test on LOX IMVI melanoma it was 96.4%. Besides, the growth in the test on SK-MEL-28 melanoma is 101%; in the test with SK-MEL-2 melanoma, 99.8%; in the test with EKVX NSCLC, 94.4%; in the test with SN12C renal, 101%; in the test on UO-31 renal, 82%; in the test on TK-10 renal, 103%. Also, the growth was 98.3% in the test with ACHN renal; 95.7% in the test with CAKI-1 renal; 106% in the test on A498 renal; 98.8% in the test on CCRF-CEM leukemia; 104% with MOLT-4 leukemia; 115% with SR leukemia.

In the case of `COc1nc2c(c(=O)n1C)N=C1c3ccccc3C(=O)C1C(c1ccccc1)N2` (stereo unspecified), the growth with HT29 colon is 104%; in the test with SNB-19 CNS it was 91.7%; with U251 CNS, 89.2%; in the test with PC-3 prostate it was 115%; in the test on SK-MEL-5 melanoma, 88.7%; in the test on UACC-62 melanoma, 78.6%. Also, the growth was 83.4% with LOX IMVI melanoma; 90.5% in the test with SK-MEL-28 melanoma; 81.2% in the test with SK-MEL-2 melanoma; 95.4% in the test with SN12C renal; 78.9% in the test with UO-31 renal; 107% in the test with TK-10 renal. In addition, the growth in the test on ACHN renal is 94%; with A498 renal, 89.1%; in the test on CCRF-CEM leukemia, 103%; in the test with MOLT-4 leukemia, 76.5%.

Take `COc1c(B(O)O)cccc1-c1nc2ccc3n[nH]c(F)c3c2c2c1CCCC2`: the growth was 105% in the test with HT29 colon; 78.8% with SNB-19 CNS; 71.4% in the test on U251 CNS; 74% in the test with PC-3 prostate; 88.7% in the test with SK-MEL-5 melanoma; 77.7% in the test with UACC-62 melanoma. In addition, the growth with LOX IMVI melanoma is 54.7%; in the test on SK-MEL-28 melanoma, 116%; in the test on SK-MEL-2 melanoma, 110%; in the test on EKVX NSCLC, 93%; with SN12C renal it was 62.6%; in the test on UO-31 renal it was 41.5%. Moreover, the growth was 35.7% in the test on TK-10 renal; 65.9% in the test on ACHN renal; 0.82% (active) with CAKI-1 renal; 65.7% in the test on A498 renal; 38.8% with CCRF-CEM leukemia.

As for `CC(=O)SC1CC(=O)C=C2CCC3C4CCC(=O)OC4(C)CCC3C21C` (stereo unspecified), the growth in the test on HT29 colon is 101%; in the test on SNB-75 CNS it was 84.2%; in the test with U251 CNS, 99.4%; in the test with PC-3 prostate, 94%; in the test on LOX IMVI melanoma, 97.8%; with SK-MEL-28 melanoma, 120%. Besides, the growth is 87% with UO-31 renal; 93.8% in the test with TK-10 renal; 106% in the test on ACHN renal; 101% with A498 renal; 101% with CCRF-CEM leukemia; 105% in the test with MOLT-4 leukemia. The growth in the test with SR leukemia was 111%.

As for `O=C(/C=C/c1ccc(F)cc1)c1ccc(Nc2nc(NCCO)nc(Nc3ccc(Cl)cc3)n2)cc1`, the growth is 22.4% in the test with HT29 colon; 93.4% in the test on SNB-19 CNS; 27% in the test with U251 CNS; 68% with PC-3 prostate; 75.4% in the test on SK-MEL-5 melanoma; 74.5% in the test on UACC-62 melanoma. In addition, the growth in the test with LOX IMVI melanoma was 37.3%; in the test on SK-MEL-28 melanoma, 86.9%; in the test with SK-MEL-2 melanoma, 103%; in the test with EKVX NSCLC, 67.7%; in the test on SN12C renal, 94%; in the test with UO-31 renal it was 70.7%. Moreover, the growth in the test on TK-10 renal was 93.4%; in the test on ACHN renal, 70.8%; with A498 renal, 70.4%; with CCRF-CEM leukemia, 60.5%; in the test on MOLT-4 leukemia, 57.9%; in the test with SR leukemia, 25.8%.

For the origin of these results see PubChem BioAssay (NCI).
